This is a sample that favours compounds with a hit; in the whole collection about 4% have one here.
Arbovirus inh – blocks arbovirus infection; arbovirus infection cell-based antiviral screen; inhibition, % at 10 µM; 0.37% of 200,000 active; AID 1251; in the data active means inhibition above about 30%
ROMK mod – human ROMK K+ channel modulation, primary screen; P48048; B-score at 10 µM; Tet-inducible ROMK, thallium flux fluorescence; actives lie on both sides; 2% of 130,000 active;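 active means signal ratio slope over the read window, or its plate-corrected B-score, at least 3 SD from the plate mean, either direction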;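 further: B-score of the F/F0 ratio slope over 7 to 12 s after thallium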
HSV replic up – increases HSV replication in cells | maximum fold increase | HSV replication augmentation in cells, fold increase | AID 1956 | 0.005% of 220,000 active; in the data active means maximum fold increase above about 1.5; inconclusive means no clear call, values can overlap the other calls; tested in PC3 cells
Cl transport mod – modulates chloride dependent transport by human KCC2 | B-score of Tl+ flux slope (higher = more flux/activation; lower = inhibition) at 10 µM | AID 1456 | Q9H2X9 | 2.2% of 190,000 active | KCC2 cells, thallium flux FluoZin-2 fluorescence;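 active means thallium flux slope and its plate-corrected score both differing from the plate sample mean at a set confidence after two filtering rounds, in either direction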;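 further: slope of fluorescence scaled to starting intensity during 10 to 20 s after thallium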
Target sequence (Q9H2X9 whole entry, looked up): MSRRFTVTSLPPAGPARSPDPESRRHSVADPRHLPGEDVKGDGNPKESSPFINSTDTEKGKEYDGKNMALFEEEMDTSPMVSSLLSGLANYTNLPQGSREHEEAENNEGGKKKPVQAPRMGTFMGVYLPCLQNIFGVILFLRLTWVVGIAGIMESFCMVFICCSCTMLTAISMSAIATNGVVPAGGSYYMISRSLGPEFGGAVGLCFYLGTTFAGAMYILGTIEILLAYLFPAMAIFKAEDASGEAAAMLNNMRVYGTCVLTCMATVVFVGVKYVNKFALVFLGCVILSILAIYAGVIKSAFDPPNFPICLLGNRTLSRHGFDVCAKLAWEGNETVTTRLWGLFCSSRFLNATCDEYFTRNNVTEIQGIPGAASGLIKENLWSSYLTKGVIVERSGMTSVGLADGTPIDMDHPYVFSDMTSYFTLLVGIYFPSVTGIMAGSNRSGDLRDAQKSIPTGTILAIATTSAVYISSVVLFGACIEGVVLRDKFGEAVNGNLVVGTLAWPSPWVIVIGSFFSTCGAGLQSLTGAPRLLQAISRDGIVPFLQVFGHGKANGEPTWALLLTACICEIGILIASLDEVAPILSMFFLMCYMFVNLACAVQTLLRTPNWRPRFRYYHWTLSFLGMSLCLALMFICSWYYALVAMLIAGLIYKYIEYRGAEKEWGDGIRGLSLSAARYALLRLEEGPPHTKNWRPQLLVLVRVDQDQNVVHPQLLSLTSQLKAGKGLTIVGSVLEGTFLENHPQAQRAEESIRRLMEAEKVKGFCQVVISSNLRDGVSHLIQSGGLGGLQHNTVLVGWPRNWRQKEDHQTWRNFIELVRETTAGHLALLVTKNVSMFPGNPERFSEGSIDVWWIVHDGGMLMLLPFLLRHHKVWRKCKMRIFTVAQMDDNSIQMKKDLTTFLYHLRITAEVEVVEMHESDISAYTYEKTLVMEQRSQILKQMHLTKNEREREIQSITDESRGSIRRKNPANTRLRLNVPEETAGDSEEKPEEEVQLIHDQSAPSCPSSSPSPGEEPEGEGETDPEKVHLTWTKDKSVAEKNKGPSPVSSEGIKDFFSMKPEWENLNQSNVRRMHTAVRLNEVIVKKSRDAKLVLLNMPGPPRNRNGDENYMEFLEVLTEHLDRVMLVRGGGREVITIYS
Measles CPE – protection of cells from measles virus. Measles virus-infected cells, CPE protection, absorbance. protection (pct of control), % at 4 µM. 1.5% of 140,000 active; in the data active means protection mostly above about 24%, no sharp cut-off; inactive means mostly below about 26%
KCC2 sec1 – KCC2 (human) modulation, secondary assay; shares compounds with Cl transport mod; HEK293-KCC2, thallium flux, FluoZin2 fluorescence; active compounds read high; normalised thallium flux (F/F0 slope) at 10 µM; 15% of 3,700 active; AID 1713;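 active means thallium flux slope above the same plate's solvent-only control mean plus 3 SD; inconclusive means the two replicate wells disagree; inactive means no significant difference from solvent-only control wells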
KCC2 bumet counter – bumetanide-insensitive thallium flux in KCC2 cells with ouabain, counter-screen. shares compounds with Cl transport mod. HEK293-KCC2 + bumetanide/ouabain, thallium flux FluoZin2; active compounds read high. normalized thallium flux at 10 µM. 49% of 3,700 active. AID 1714;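 active means thallium entry rate above the same plate's blocked-transporter control wells by more than 3 SD; inconclusive means the two repeat wells disagree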;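 further: raw slope of fluorescence over initial fluorescence between 10 and 20 s after thallium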
KCC2 secondary2 – KCC2 (human) modulation, second secondary assay | HEK293-KCC2, thallium flux FluoZin2 fluorescence; actives lie on both sides; F/F0 rise rate, 10–20 s post-thallium | normalized thallium flux at 10 µM | AID 1715 | shares compounds with Cl transport mod | 23% of 3,700 active;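 active means thallium flux slope more than 3 SD above or below the plate's solvent-only control mean, mostly below; inconclusive means the two repeat wells disagreed; inactive means no significant shift from solvent-only controls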
HEK counter1 – acts in parental HEK cells, KCC2 counter-screen. shares compounds with Cl transport mod. HEK293 parental cells, thallium flux FluoZin2, ouabain; baseline-ratio fluorescence slope, 10–20 s after thallium. thallium flux rate (normalised fluorescence) at 10 µM. 46% of 3,700 active. AID 1716;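 active means thallium flux rate significantly above the same plate's solvent-only control wells, beyond their mean plus 3 SD; inconclusive means the two replicate wells gave conflicting results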
KCC2 ouabain – KCC2 (human) modulation, ouabain retest; HEK293-KCC2, thallium flux FluoZin2 fluorescence; bidirectional: low = inhibitor, high = activator; shares compounds with Cl transport mod; raw Tl+ flux slope (below DMSO = inhibition, above = activation) at 10 µM; 48% of 3,700 active;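 active means thallium flux slope beyond 3 SD from same-plate DMSO control mean in most replicates, usually higher, sometimes lower; inconclusive means repeat tests gave conflicting results; inactive means no significant difference from controls in most replicates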;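 further: slope of initial-normalized fluorescence between seconds 10 and 20 after thallium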
HEK293 Tl flux2 – counter-screen for KCC2 modulators: effect in parental HEK293 cells; shares compounds with Cl transport mod; thallium flux FluoZin-2 fluorescence slope; thallium flux slope at 10 µM; 33% of 3,700 active; AID 1718;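 active means thallium flux slope above the same plate's solvent-control mean plus 3 SD in both duplicate wells; inconclusive means duplicate wells that disagreed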;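 further: run without ouabain in cells lacking the KCC2 cotransporter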
Numbers stand for hits; n = inactive; u = inconclusive; x = no result given.

SMILES	Arbovirus inh	ROMK mod	HSV replic up	Cl transport mod	Measles CPE	KCC2 sec1	KCC2 bumet counter	KCC2 secondary2	HEK counter1	KCC2 ouabain	HEK293 Tl flux2
CCOC(=O)c1cnc(-c2cccc(OC)c2)[nH]c1=O	n	x	n	x	n	n	u	n	n	n	n
FC(F)(F)Oc1ccc(NC(=S)Nc2ccccc2N2CCOCC2)cc1	x	x	n	n	x	x	x	x	x	x	x
CCCc1cc(C(=O)Nc2sc(C)c(CC)c2C#N)no1	n	x	x	9.7	n	n	0.026	n	0.021	0.029	0.013
CC(CCc1ccccc1)NC(=O)C(Cc1ccccc1)NS(=O)(=O)c1cccs1 (stereo unspecified)	n	n	n	-3.6	n	n	n	u	u	0.015	n
CC1CCc2c(sc3nc(CSc4ncn[nH]4)[nH]c(=O)c23)C1 (stereo unspecified)	n	x	n	n	n	x	x	x	x	x	x
CCCN1C(=O)/C(=C\C=C2/C=CN(CC)c3ccccc32)SC1=S	n	x	n	n	x	x	x	x	x	x	x
CC(=O)Oc1cccc(N2C(=O)c3ccc(C(=O)Nc4cccnc4)cc3C2=O)c1	n	n	n	n	x	x	x	x	x	x	x
O=C(NCc1ccc(F)cc1)C(=O)Nc1nc(C23CC4CC(CC(C4)C2)C3)cs1	n	n	n	8.93	n	n	0.0377	n	0.0213	0.0344	0.0177
NC1=NC[C@@H](Cc2ccc(O)cc2)N1CCc1cccc(F)c1	x	x	n	n	x	x	x	x	x	x	x
Cc1ccccc1OCC(=O)NNC(=O)CCN1C(=O)c2ccccc2C1=O	n	n	n	-3.93	x	n	n	0.0234	n	u	n
C(=C\c1ccccc1)/CSc1nnc(-c2ccccc2)n1Cc1ccco1	n	x	n	n	n	n	u	0.023	0.0042	0.013	0.0074
O=C(O)/C(=C\c1ccc(-c2ccc(F)cc2)o1)c1ccccc1	44.1	n	n	-7.05	x	n	0.00803	n	n	0.0156	n
CCOC(=O)Cn1c(=O)oc2cc(S(=O)(=O)N3CCc4ccccc43)ccc21	n	x	n	-3.26	n	n	n	n	n	n	n
COc1cc(Cl)c(C)cc1NC(=S)NN	n	n	n	n	x	x	x	x	x	x	x
COc1cc(SSc2cc(OC)cc([N+](=O)[O-])c2N)c(N)c([N+](=O)[O-])c1	x	n	n	n	x	x	x	x	x	x	x
CC(/C=C/c1ccco1)=N\NC(=O)c1cccc(Cl)c1	n	x	n	14	n	n	0.039	u	0.023	0.037	0.026
CCCCn1c(-c2csc(CCC)c2)n[nH]c1=S	n	n	n	37.2	x	u	0.0799	0.0442	0.0322	0.0408	0.0314
NC(=O)SCC(=O)Nc1ccc(Cl)c(Cl)c1	n	n	n	x	n	n	0.0128	0.0263	0.0101	n	u
O=C(NNC(=O)c1sccc1-n1cccc1)c1ccc(F)cc1	n	n	n	x	x	n	0.0166	n	u	0.0255	n
Cc1cc(C(=O)NNC(=O)c2ccc(Cl)cc2)no1	x	n	n	5.88	x	n	0.016	n	0.0129	n	0.0117
CCCc1nnc(SCC(=O)N2CCOCC2)n1CCCOC	n	x	n	8.04	n	n	n	n	n	n	n
O=c1c(-c2cnn(-c3ccccc3)c2)coc2cc(O)ccc12	n	n	n	-4.1	x	n	0.0059	0.026	n	u	n
Cc1ccccc1NC(=S)Nc1ccc2[nH]c(=O)[nH]c2c1	x	x	n	n	x	x	x	x	x	x	x
CCNS(=O)(=O)c1ccc(NC(=O)c2cccnc2)cc1	n	x	n	n	n	x	x	x	x	x	x
COc1ccc(OC)c(S(=O)(=O)Nc2ccc(F)cc2)c1	n	n	n	x	n	x	x	x	x	x	x
O=C(Nc1ccc(F)cc1)C1=CC(=O)N2CCN=C2S1	n	n	n	n	x	x	x	x	x	x	x

Assay outcomes: PubChem BioAssay, several laboratories
